From PubChem
The sample as a whole holds a higher share of hits than the screen did.
Cruzain Triton = cruzain (T. cruzi) inhibition with detergent. AID 1478. purified cruzain, Z-FR-AMC fluorescence, 0.01% Triton. 200,000 tested, 0.43% active. Potency, µM, inactives show max response, negative = inhibition, usual class: inhibitors. P25779;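 note: plate controls were neutral wells for no effect and buffer without enzyme for full effect; nearly all actives have a fitted effect of over 40% in size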
Target sequence (P25779 123-467 limits assumed): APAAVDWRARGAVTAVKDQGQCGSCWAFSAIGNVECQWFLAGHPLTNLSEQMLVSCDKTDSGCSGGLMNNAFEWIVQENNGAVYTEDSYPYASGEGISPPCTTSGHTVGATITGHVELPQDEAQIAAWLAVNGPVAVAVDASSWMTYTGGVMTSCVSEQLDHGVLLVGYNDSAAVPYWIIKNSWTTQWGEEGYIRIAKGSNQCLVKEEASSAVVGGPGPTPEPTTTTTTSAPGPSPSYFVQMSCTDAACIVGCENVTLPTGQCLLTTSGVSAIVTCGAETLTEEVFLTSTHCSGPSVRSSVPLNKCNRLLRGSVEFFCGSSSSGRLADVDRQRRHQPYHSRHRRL
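Purified cruzain (1.5 nM final) was preincubated with compounds for 15 min at room temperature in 100 mM sodium acetate pH 5.5, 5 mM DTT, 0.01% Triton X-100. Reaction started with 2 uM Z-FR-AMC; AMC fluorescence change over 60 s gave activity.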
Cruzain noTriton = cruzain (T. cruzi) inhibition without detergent; purified cruzain, Z-FR-AMC fluorescence, no detergent; 200,000 tested, 2.3% active; Potency, µM, without a hit: max response, negative = inhibition, hits mostly inhibitors; AID 1476; P25779;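 note: plate controls were enzyme without inhibitor for no effect and buffer without enzyme for full effect; nearly all actives have a fitted effect of over 40% in size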
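Purified cruzain at 1.5 nM, pre-incubated 15 min with compound at room temperature in 100 mM sodium acetate pH 5.5, 5 mM DTT, 0.00005% Triton X-100. Reaction started with 2 uM Z-FR-AMC; AMC fluorescence increase over 60 s gives rate.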
NS1 inh = blocks influenza NS1 protein function; Potency, µM (series often up to 46.1 µM), for inactives: at the top dose activity, positive = more growth; 270,000 tested, 0.4% active; calls by dose curve; note: actives are rising curves; nearly all actives have a fitted effect of over 50% in size
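Read-out: OD600 growth recovery of NS1-expressing budding yeast. Cells grown overnight at 30C in -URA glucose medium, washed, resuspended and diluted 1:100 in 2% galactose assay medium, pH 6.0. Same strain lacking NS1 served as positive control.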
Active calls of the source: *; ? = inconclusive; · = no result shown; ! = repeats disagree. Unless noted, calls come from the whole dose curve; as a rule, active = well fitted curve in the direction sought with a large enough effect; inconclusive = small, poorly fitted or top-dose-only effect, or another doubt; inactive = no such curve, though single readings can be large; an effect the other way counts as inactive or inconclusive. Potency is the fitted concentration of half-maximal effect.

SMILES | Cruzain Triton | Cruzain noTriton | NS1 inh
CCC(=S)/C=C1\Sc2ccccc2N1CCCS(=O)(=O)O | 0% | -1% | 8%
CCN(Cc1ccccc1)C(=O)C1CCN(S(=O)(=O)c2ccc3c(c2)OCCO3)CC1 | · | · | 7%
N#CC1=C2N=C(N)c3c(sc4c3CCCCC4)N2C2=C(C(=O)CCC2)C1c1ccccc1 (stereo not given) | -1% | 25µM* | ?
CCOC(=O)NCc1ccc2[nH]c(C)cc2c1 | · | · | 26%
CCc1ccc(NC(=O)c2ccc3oc(=O)n(Cc4ccccc4)c3c2)cc1 | 1% | 30% | ·
O=C(Oc1ccc2c(=O)c(Oc3ccc4ccccc4c3)coc2c1)c1cncc(Br)c1 | 5% | 3.2µM* | -4%
Cc1ccc(CCN2CC(C(=O)NCCC(C)C)CC2=O)cc1 (stereo not given) | · | · | 3%
Cc1ccccc1-c1ccc(/C=C2/SC(N3CCOCC3)=NC2=O)o1 | · | · | 2%
O=C(/C=C\c1cn(-c2ccccc2)nc1-c1ccc2c(c1)OCCO2)N1CCOCC1 | · | · | 0%
COc1ccc(NC(=O)c2cc(-c3ccccc3)on2)cc1 | · | · | -9%
CC(CNC(=O)c1cc2ccccn2n1)c1ccccc1 (stereo not given) | 0% | 10% | ·
Cc1nc(N2CCN(S(=O)(=O)c3ccc(Br)cc3)CC2)c2c(C)c(C)sc2n1 | · | · | -7%
Cc1cc2ccc(=O)oc2cc1OC[C@@H](O)C(C)(C)O | -16% | 40µM* | ·
OC(CNCCC(c1ccccc1)c1ccccc1)COc1ccccc1 (stereo not given) | · | · | -2%
CCOC(=O)c1cc(-c2ccccc2)n(-c2cccc(C(=O)Nc3cccc(SC)c3)c2)c1C | 1% | 10µM* | ·
Cc1cccc(NC(=S)Nc2ccccn2)c1C | 0% | -21% | 7%
CN1/C(=C/C(=S)NC(=O)C2(C)CC2(Cl)Cl)C(C)(C)c2ccccc21 (stereo not given) | · | · | 20%
O=C(CCNS(=O)(=O)c1ccccc1)Nc1ccccc1 | · | · | 3%
O=C(/C=C/c1ccccc1)NC(=S)Nc1ccc(CN2CCOCC2)cc1 | -12% | -4% | 13%
O=C(NNc1nc2ccc(Cl)cc2s1)c1cc(-c2cccs2)nc2ccccc12 | 2% | 7.9µM* | -19%
COc1cc(NC(=O)COc2ccc(Cl)cc2)ccc1NC(=O)C(C)C | · | · | -81%
O=C(CSc1nc(C2CC2)nc2ccccc12)N1CCCCC1 | · | · | -21%
Cc1cccc(N=C2NN=C(c3c(C)[nH]c4ccccc34)CS2)c1 | -4% | ? | 25%
CNC(=O)C(=O)NCC1OCCN1S(=O)(=O)c1ccc([N+](=O)[O-])cc1 (stereo not given) | -1% | 13% | 10%
Cc1c(C(=O)O)nn(-c2cccc(C(F)(F)F)c2)c(=O)c1C#N | · | · | -8%
SMILES | Cruzain Triton | Cruzain noTriton | NS1 inh
CCc1cccc(C)c1NC(=O)CSc1nc(-c2ccccc2F)nc2nc[nH]c12 | -4% | ? | 9%
CCC(C)(C)c1nnc(NC(=O)c2cccc([N+](=O)[O-])c2)s1 | -6% | -15% | -2%
N#C/C(=N\Nc1ccc(Cl)cc1)C(=O)c1ccccc1 | -19% | -16% | -161%
O=C(CNc1cccc2ccccc12)N/N=C/c1cccc(Oc2ccccc2)c1 | 0% | 20µM* | -18%
C#CCOc1c(Cl)cc(/C=N/NC(N)=S)cc1OCC | 2µM* | 0.63µM* | 29%
Cc1ccc(CSCC(=O)Nc2ccccc2)cc1 | · | · | -6%
Cc1cc(Nc2ccccc2)n(CCOC(=O)COc2ccccc2)n1 | 5% | ? | -28%
COc1cccc(-c2nnc3n2N=C(c2cccc(Br)c2)CS3)c1 | 3% | 7.9µM* | 0%
CCc1ccc(CNc2ccc(O)cc2)cc1 | -21% | 32µM* | 27%
COc1cc(OC)c(C2Nc3cccc4cccc(c34)N2)c(OC)c1 | · | · | -3%
N#Cc1ccc(-c2csc(NNC(=O)c3ccc(Br)cc3)n2)cc1 | -2% | 7.9µM* | 29%
COc1cc(-c2noc(CCC(=O)Nc3cc(C)ccc3C)n2)cc(OC)c1OC | -4% | ? | ·
CCN1CCN(C(=S)NCC(C)C)CC1 | 1% | 4% | -4%
COc1cccc(NS(=O)(=O)c2ccc3[nH]cc(C(=O)NCCc4ccc(C)cc4)c(=O)c3c2)c1 | 3% | 13µM* | ·
Cc1ccccc1NC(=O)/C(=C/c1ccccc1)c1ccccc1 | -1% | -5% | -21%
CCOC(=O)c1ccc(NC(=O)C2=C(C)Nc3nc(CCCO)nn3C2c2ccc(OC)cc2)cc1 (stereo not given) | 2% | ? | 2%
O=C(OCC1OC(OC(=O)c2cc(O)c(O)c(OC(=O)c3cc(O)c(O)c(O)c3)c2)[C@@H](OC(=O)c2cc(O)c(O)c(OC(=O)c3cc(O)c(O)c(O)c3)c2)C(OC(=O)c2cc(O)c(O)c(OC(=O)c3cc(O)c(O)c(O)c3)c2)C1OC(=O)c1cc(O)c(O)c(OC(=O)c2cc(O)c(O)c(O)c2)c1)c1cc(O)c(O)c(OC(=O)c2cc(O)c(O)c(O)c2)c1 (stereo not given in full) | 16µM* | 7.9µM* | ·
CC(=O)c1cccc(NC(=O)C(OC(=O)c2ccccc2NS(=O)(=O)c2cccs2)c2ccccc2)c1 (stereo not given) | -3% | 7.9µM* | ?
CCCn1c(C(C)Nc2nc(-c3ccc(Cl)c([N+](=O)[O-])c3)cs2)nc2ccccc21 (stereo not given) | · | · | 22%
CCOc1ccc(N2C(=O)CC(S/C(N)=N/N=C/c3cccs3)C2=O)cc1 (stereo not given) | 0% | 10µM* | 10%
COc1ccc(OC)c(NC(=O)Cn2c(=O)cc(-c3ccccc3)c3c(C)nn(C)c32)c1 | -3% | 25% | ·
CCOC(=O)/C=C1\NC(C)(C)Cc2cc(OC)c(OC)cc21 | 0% | -1% | 2%
COc1ccccc1OCC(=O)NCCc1nc2ccccc2[nH]1 | 16µM* | 13µM* | -1%
O=C(CSc1nnc(COc2ccc3c(c2)CCCC3)o1)Nc1ccc(F)cc1 | 2% | 25µM* | 1%
Cc1ccc(CCNC(=O)c2ccc3c(c2)c(C)c(C)n3Cc2ccccc2)cc1 | 2% | 13µM* | ·
SMILES | Cruzain Triton | Cruzain noTriton | NS1 inh
CC(=O)Nc1ccc(-n2c(CCC(=O)O)ccc2-c2ccc(Br)cc2)cc1 | -12% | 2% | ·
CCOc1ncccc1C(=O)OCC(=O)Nc1ccc(S(=O)(=O)N2CCOCC2)cc1 | -1% | 13% | -8%
Cc1cccc(-c2cc(C(=O)Nc3ccc4c(c3)OCCO4)c3ccccc3n2)c1 | 2% | 32µM* | 13%
Cc1cccc(C(=O)NNC(=O)c2cc3cc4ccccc4nc3s2)c1 | 4% | 20µM* | 0%
O=C(NC(=S)Nc1nc(-c2ccc(Br)cc2)cs1)c1cccnc1 | 4% | 4µM* | 9%
CC1CCCCN1Cc1c(O)ccc2c(=O)c(-c3ccc(Br)cc3)coc12 (stereo not given) | · | · | -3%
CCc1ccc(-c2csc3[n+]2CCN3C(C)=O)cc1 | 18µM* | -21% | 29%
CC1=C(C(=O)Nc2ccccc2)C(c2ccco2)C(C#N)=C(SCC(=O)Nc2cccc(C)c2C)N1 (stereo not given) | -8% | ? | ?
COc1ccccc1Nc1sc(C(=O)c2ccc(C)cc2C)c(N)c1S(=O)(=O)c1ccccc1 | -1% | 7.9µM* | ·
CC(C(=O)NC1CC1)c1ncc(C(F)(F)F)cc1Cl (stereo not given) | · | · | 9%
CSc1nc(SCC(=O)O)c2sc3nc(-c4ccccc4)c4c(c3c2n1)CCC4 | · | · | 5%
COc1ccc(Oc2ccc(C(F)(F)F)cc2NC(=O)c2ccc(C)cc2)cc1 | · | · | 2%
Cc1cc(C(=O)CSc2nnc(-c3cccc(F)c3)n2N)c(C)n1Cc1ccc2c(c1)OCO2 | 0% | 20µM* | ?
FC(F)(F)c1ccc(-c2nnc(-c3cccnc3)o2)cc1 | · | · | -14%
Cc1onc(-c2ccccc2Cl)c1C(=O)Nc1cccnc1 | 2% | 4% | -1%
O=C(COC(=O)C1=COCCO1)Nc1cccc(Oc2ccccc2)c1 | -2% | 14% | -12%
CC/C(C)=C1\SC(N2CCN(C(C)=O)CC2)=NC1=O | -1% | 6% | -6%
COc1cccc(/C=N/NC(=O)c2ccc(-c3ccccc3)cc2)c1O | 1% | 16µM* | 12%
